Pf growth 96h: P. falciparum growth inhibition at 96 hours | AID 504834 | Potency, µM (highest dose often 28.7 µM), actives largely listed as inhibitors | P. falciparum luciferase reporter growth, 96 h | hit rate 6.9% among 320,000
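Plates of compound plus infected erythrocytes (2% hematocrit, 0.05% parasitemia final) incubate 96 hours, 37 C, 5% CO2. Detection reagent added; reduced luminescence from the parasites' luciferase reporter flags inhibition.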
AMA1 RON2 block: disrupts binding of P. falciparum AMA1 to RON2; AlphaScreen AMA1-biotinylated RON2 peptide binding; Potency, µM (titrated, usually from 58.2 µM), hits mostly inhibitors; hit rate 0.2% among 360,000; also: nearly all actives have a fitted effect of over 45% in size
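AMA1 (3D7) with his tag at 25 nM final met compounds first, then biotinylated RON2 peptide at 25 nM; detection used donor plus acceptor beads, 10 µg/mL apiece, read by AlphaScreen after 30 min at room temperature.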
HCV inhibitor: HCV inhibition; Huh7.5.1 HCVcc-Cre infection, luciferase reporter, 44 h; Potency, µM (doses to about 41.8 µM), actives largely listed as inhibitors; hit rate 3.4% among 340,000
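HCVcc-Cre virus at an moi near 0.5 was added right after compound to cells cultured 4 h from seeding (1,000 cells/well). Luciferase activity was determined 44 h later, 15 min after substrate addition at RT.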
Pf growth 48h: P. falciparum growth inhibition at 48 hours (one generation). P. falciparum luciferase growth in erythrocytes, 48 h. hit rate 5.9% among 310,000. AID 504832. Potency, µM (top dose mostly 28.7 µM), usual class: inhibitors
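Growth was read as firefly luciferase luminescence after a 48 h, 37 C, 5% CO2 exposure of compounds to reporter-bearing P. falciparum cultures (0.1% parasitemia, 2% hematocrit final) in Albumax-supplemented RPMI 1640.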
Each line names hits and unclear results; the compound was inactive in the other large screens; ! = not active in a repeat. A selection: hits, their analogues and other compounds. The true share with any hit is near 11%. Calls follow the shape of the dose curve; as a rule, active = well fitted curve in the direction sought with a large enough effect; inconclusive = small, poorly fitted or top-dose-only effect, or another doubt; inactive = no such curve, though single readings can be large; an effect the other way counts as inactive or inconclusive.

Cc1ccc(NC(=S)N(Cc2ccc(Cl)cc2)Cc2ccc(C(=O)O)cc2)cc1Cl	none
COc1ccc(N(CC(=O)Nc2ccccc2C(=O)O)S(=O)(=O)c2ccc(C)c([N+](=O)[O-])c2)cc1	none
C=CCn1c(C)cc(-c2csc(NC(=O)CCc3nc4ccccc4c(=O)[nH]3)n2)c1C	Pf growth 48h inconclusive
S=C(NC12CC3CC(CC(C3)C1)C2)N1CCCC1	none
CCOc1ccc(N(C(=O)CNC(=O)c2ccco2)C(C(=O)NC2CCCC2)c2cccnc2)cc1 (stereo unspecified)	none
CCOc1ccccc1CNC(=O)c1ccc(NC(=O)C2=C(C)OCCS2)cc1	Pf growth 96h 6.57µM, HCV inhibitor inconclusive, Pf growth 48h inconclusive
Cc1cccc(C(=O)/C=C2/c3ccccc3CC(C)(C)N2C)c1	Pf growth 96h inconclusive, Pf growth 48h inconclusive
O=C(COC(=O)C1CCCCC1C(=O)N1CCc2ccccc21)NCc1ccco1 (stereo unspecified)	Pf growth 48h 12µM
CCOc1ccc(CN(C(=O)c2cc(=O)c3cc(C)cc(C)c3o2)C2CCS(=O)(=O)C2)cc1 (stereo unspecified)	HCV inhibitor inconclusive, Pf growth 48h 3.7µM
O=C(C(=O)N1CCN(c2ccccc2)CC1)c1ccccc1	none (no result: Pf growth 96h, HCV inhibitor, Pf growth 48h)
CCOC(=O)C1=C(C)N=c2s/c(=C\c3ccc(OCC(=O)O)cc3)c(=O)n2C1c1ccccc1OC (stereo unspecified)	Pf growth 48h 1µM
CN(C)c1ccc(C(=C2C=CC(=[N+](C)C)C=C2)c2ccccc2)cc1	Pf growth 96h 3.8µM, Pf growth 48h 7.6µM (no result: AMA1 RON2 block, HCV inhibitor)
CCN(c1cccc(C)c1)c1nc2ccsc2c(=O)s1	Pf growth 96h 8.3µM
O=C(OCC(=O)N1CCN(C(=O)c2ccco2)CC1)c1ccccc1NCCO	Pf growth 96h inconclusive
COc1ccc(NC(=S)N(CCN(C)C)C(C)c2ccco2)cc1Cl (stereo unspecified)	Pf growth 96h 10µM, HCV inhibitor inconclusive
C(#CCN1CCOCC1)COCc1ccccc1	Pf growth 96h 10µM
Cc1ccccc1NC(=O)c1ccc(Nc2c([N+](=O)[O-])cc([N+](=O)[O-])c3ccccc23)cc1	Pf growth 96h inconclusive, AMA1 RON2 block inconclusive, HCV inhibitor 14µM, Pf growth 48h inconclusive
CN1/C(=C\C(=O)C[n+]2ccc3ccccc3c2)C(C)(C)c2ccccc21	Pf growth 96h 1.04µM, HCV inhibitor inconclusive, Pf growth 48h inconclusive
Cc1onc(-c2ccccc2Cl)c1C(=O)Nc1ccccc1	none
O=C(c1cc(F)c(F)c(F)c1F)N1CCN(Cc2ccc3c(c2)OCO3)CC1	Pf growth 96h inconclusive
O=C(c1ccccc1)C(O)c1ccccc1 (stereo unspecified)	Pf growth 96h 9.5µM, HCV inhibitor inconclusive, Pf growth 48h inconclusive
COc1ccccc1N1CCN(C2C(=O)Nc3ccccc3-n3nnnc32)CC1 (stereo unspecified)	none (no result: Pf growth 96h, HCV inhibitor, Pf growth 48h)
Cc1ccc(CN2CC(=O)N3[C@H]4c5ccccc5OC[C@@H]4[C@H](c4ccccc4)[C@]3(C)C2=O)cc1	Pf growth 96h inconclusive, HCV inhibitor inconclusive, Pf growth 48h 9.3µM
COc1ccc(Cn2nnnc2CN2CCC(O)(c3ccc(F)cc3)CC2)cc1	none
Cc1c(NC(=S)NC(NC(=O)C(C)(C)C)C(Cl)(Cl)Cl)c(=O)n(-c2ccccc2)n1C (stereo unspecified)	Pf growth 96h inconclusive
Nc1ccc(S(=O)(=O)c2ccc(N3CCOCC3)c(N)c2)cc1	none (no result: Pf growth 96h, HCV inhibitor, Pf growth 48h)
CC1CN(C(=O)CSc2nnc(-c3ccncc3)n2-c2ccccc2)CC(C)O1 (stereo unspecified)	Pf growth 96h 10.4µM
NC(=O)c1ccc(N2CCN(c3ccccc3O)CC2)c([N+](=O)[O-])c1	none
Cc1cccc(Nc2c(O)nc[nH]c2=O)c1	none (no result: Pf growth 96h, Pf growth 48h)
CC(=O)c1cccc(Nc2ccc(C#N)cc2)c1	none (no result: Pf growth 96h, HCV inhibitor, Pf growth 48h)
COc1ccc(S(=O)(=O)N2CCOC2CNC(=O)C(=O)NCCN2CCOCC2)cc1C (stereo unspecified)	none (no result: HCV inhibitor)
CC1(C)CC(=O)C=C(c2ccc(F)cc2OCc2ccccc2)C1	Pf growth 96h inconclusive, HCV inhibitor 20µM, Pf growth 48h inconclusive
c1ccc2c(C[C@@H]3CNCCN3CC3CCCCC3)cccc2c1	Pf growth 96h 12µM, HCV inhibitor inconclusive, Pf growth 48h inconclusive
CCCNc1nc(-c2ccccc2)c(C(=O)OCC)cc1C#N	HCV inhibitor 3.2µM, Pf growth 48h 12µM
O=C(c1ccc(OCCN2CCCCC2)cc1)c1c(-c2ccc(O)cc2)sc2cc(O)ccc12	Pf growth 96h 2.3µM, AMA1 RON2 block inconclusive, HCV inhibitor inconclusive, Pf growth 48h 2.6µM
COc1ccc(C(C(=O)NC2CCCC2)N(C(=O)c2snc(C(N)=O)c2N)c2ccccc2OC)cc1OC (stereo unspecified)	Pf growth 48h 9.28µM
CC12CCC(C/C1=N/O)C2(C)CBr (stereo unspecified)	none
O=C(N/N=C/c1ccc2cccc(OCc3ccccc3)c2n1)c1ccc(Br)cc1	HCV inhibitor inconclusive
CCc1ccc(CNC(=O)CCCC(=O)n2nc(C)c3ccccc32)cc1	none
CS(=O)(=O)c1ccc2nc(NC(=O)CCNC(=O)c3ccc(Cl)cc3)sc2c1	Pf growth 96h 4.1µM
Cc1ccccc1NC(=S)NCc1ccccc1	none
COC(=O)c1ccc(OCCN2CCCCCC2)cc1	AMA1 RON2 block inconclusive
O=C(O)C1CCCCC1C(=O)NCCc1ccc(F)cc1 (stereo unspecified)	Pf growth 96h 9.3µM
CN1/C(=C\C(=O)c2ccco2)c2ccccc2CC1(C)C	Pf growth 96h 9.28µM
C[C@@]12C(=O)N(Cc3ccco3)CC(=O)N1[C@H]1c3ccccc3OC[C@@H]1[C@@H]2c1ccccc1	AMA1 RON2 block inconclusive (no result: Pf growth 96h, Pf growth 48h)
CNCCOCC(O)CSc1ccccc1 (stereo unspecified)	none (no result: Pf growth 96h)
CCOC(=O)N1CCN(CC(O)COc2ccc(OC)cc2C(C)(C)C)CC1 (stereo unspecified)	none
CC1=C(C(=O)OCc2cc(C)on2)N2C(=O)[C@@H](NC(=O)OCc3cc(C)on3)[C@H]2SC1	none
CCc1ccc(NC(=S)NC(=O)c2c(-c3ccccc3Cl)noc2C)cc1	Pf growth 96h 7.4µM, Pf growth 48h 12µM
CC(=O)C1=C(O)C(=O)N(c2ccc(O)cc2)C1c1cccc(F)c1 (stereo unspecified)	Pf growth 96h inconclusive
COC(=O)c1c(C)[nH]c(/C=N/Nc2ccccc2)c1C	Pf growth 96h inconclusive, Pf growth 48h 5.2µM
CCO[C@@H]1OC(C(=O)NCc2nc3ccccc3[nH]2)=C[C@H](c2csc3ccccc23)[C@H]1CCCO	Pf growth 96h 13µM, Pf growth 48h inconclusive
O/N=C/c1ccc2cccc(OCc3ccccc3)c2n1	HCV inhibitor inconclusive
CCN(CC)c1ccc(-c2nc3cnccn3c2NC2CCCC2)cc1	Pf growth 96h inconclusive, HCV inhibitor 32µM, Pf growth 48h inconclusive
O=C(O)CCCNC(=O)CCCn1nnc2ccccc2c1=O	none
COc1ccc(-c2nnc(SC(C)C(=O)Nc3ccc4c(c3)OCCO4)o2)cc1 (stereo unspecified)	Pf growth 96h 12µM
CCN(C(=O)Cn1cnc2c1c(=O)n(C)c(=O)n2C)C1CCS(=O)(=O)C1 (stereo unspecified)	none
